Results on 37 molecules are retold here after PubChem BioAssay AID2320 (National Center for Advancing Translational Sciences (NCATS), 2010).

Inconclusive results are not listed. Active and inactive are the calls of the source. Calls follow the shape of the full dose curve.
Potency is read from the fitted curve at half-maximal effect.

The assay can be described thus: A qHTS for Small Molecule Inhibitors of Shiga Toxin (Confirmatory). Also: nearly all actives have a fitted effect of over 75% in size. As to activity, positive = inhibition of toxin: 0% is about no effect. The conditions noted are these: Cell-based Shiga toxin protection reporter assay; series mostly up to 38.3 µM; activity, positive = inhibition of toxin: at the top concentration.
`COc1ccc(-c2cc(-c3ccccc3O)[nH]n2)cc1OC`: the Potency is 2.25 µM (active). As for `Cc1cccc(NC(=O)CCN2C(=O)c3ccccc3S2(=O)=O)c1C`, the Potency is 20 µM (active). As to `O=C(Cc1c[nH]c2ccccc12)NCc1ccc(Cl)cc1`, the “activity, positive = inhibition of toxin” value was -8.01% (inactive). On the same count and under the same terms, to `Cc1nnc(N2C(=O)C(=O)/C(=C(/O)c3ccc4c(c3)OCCO4)C2c2ccc([N+](=O)[O-])cc2)s1` (configuration not stated) belongs 3.86% (inactive); to `O=C(CN1CCN(c2ncc(C(F)(F)F)cc2Cl)CC1)NC(=O)NCc1ccccc1`, -15.7% (inactive); to `COc1cc2c(c(OC)c1OC)-c1c(cc(OC)c(OC)c1OC)C[C@](C)(O)[C@@H](C)C2`, 34.8% (inactive). For the molecule `O=C(NCC1CCCO1)Nc1ccc2c(c1)OCO2` (configuration not stated), the Potency is 22.5 µM (active). On the same count and under the same terms, to `Cc1cc(C(=O)COC(=O)C2CC2)c(C)n1-c1ccc(F)cc1` belongs 4 µM (active); to `COc1cc(/C=C2/C(=O)c3cccc([N+](=O)[O-])c3C2=O)c(Br)cc1O`, 22.5 µM (active). Same read-out and setting: to `Cc1cc(C(=O)COC(=O)c2cccn2C)c(C)n1Cc1ccco1` belongs 0.252 µM (active). Same read-out and setting: as for `COc1ccc(C(=O)Nc2ccccc2C(=O)NCc2ccco2)cc1`, the figure is 5.65 µM (active); as for `Cc1ccc(C)n1-c1ccc(NC(=O)c2ccccc2)cc1`, 15.9 µM (active). As to `CC(=O)Nc1cccc(NC(=O)CSc2nc3ccccc3o2)c1`, the “activity, positive = inhibition of toxin” value is -0.494% (inactive). With `COc1ccc(OCc2cccc(C(=O)O)c2)cc1`, the Potency is 0.0356 µM (active). On to `CCOC(=O)C1CCCN(c2nc3ccccc3nc2C(C#N)C(=O)OCC)C1` (configuration not stated), for which the “activity, positive = inhibition of toxin” value is 38.5% (inactive).

For the molecule `CSc1nc(C)c2cc(C)oc2n1`, the “activity, positive = inhibition of toxin” value was -1.75% (inactive). Still for that read-out and setting: as for `CCCCc1ccc(NS(=O)(=O)N(C)C)cc1`, the figure is 22.2% (inactive); as for `CCN(CC)CC(=O)Nc1ccc(-c2nc3cc(NC(=O)CN(CC)CC)ccc3o2)cc1`, 46.8% (inactive).

Regarding `Nc1cc(N)nc(SCC(=O)Nc2ccc(Br)cc2Cl)n1`, the Potency was 11.3 µM (active). As to `CSCc1cc(N2CCOCC2)nc(SCc2ccc(Cl)cc2Cl)n1`, the “activity, positive = inhibition of toxin” value was -1.1% (inactive).

For the molecule `Cc1ccc(-c2csc(NC(=O)c3ccc(C)o3)n2)cc1`, the Potency was 0.0318 µM (active). The same measure, in the same setting: to `COc1ccccc1C(=O)CSc1nccn1C` belongs 28.3 µM (active). Consider `Cc1cc(C)n(-c2nc3c(c(=O)[nH]c(=O)n3C)n2Cc2cccc(Br)c2)n1`, for which the “activity, positive = inhibition of toxin” value was 20% (inactive).

Take `Cc1oncc1-c1csc(-c2ccccc2Cl)n1`: the Potency is 7.98 µM (active). As for `CCCc1cc(=O)oc2cc(C)cc(OCC(=O)NCc3ccccn3)c12`, the “activity, positive = inhibition of toxin” value was -31.3% (inactive). With `CCC(C)C1C(C#N)=C(N)OC2=C1C(=O)CC(C)(C)C2` (configuration not stated), the “activity, positive = inhibition of toxin” value is 15.3% (inactive). As for `COc1ccccc1CNC(=O)c1csc2c1CCCC2`, the Potency is 10 µM (active). Take `COc1ccc2nc3cc(Cl)ccc3c(NCCCN3CCN(CCCNc4c5ccc(Cl)cc5nc5ccc(OC)cc45)CC3)c2c1`: the “activity, positive = inhibition of toxin” value was -9.56% (inactive). For `O=C(Nc1cccc(-c2csc(Nc3ccc(Cl)cc3)n2)c1)c1ccccc1`, the Potency is 6.34 µM (active).

As for `CCOC(=O)N1CCN(C(=O)CCC(=O)c2ccc(OCC)cc2)CC1`, the “activity, positive = inhibition of toxin” value is 5.96% (inactive). Still for that read-out and setting: to `Cc1cc(Cl)ccc1NC(=O)CN1CCC(C(O)(c2ccccc2)c2ccccc2)CC1` belongs -5.9% (inactive); to `Cc1nn(C2CCCCC2)c(N)c1-c1ccccc1`, 17.1% (inactive). Still for that read-out and setting: as for `COc1cccc(C(=O)NNC(=O)C2CC(C)=C(C)CC2C(=O)O)c1` (configuration not stated), the figure is -47.7% (inactive); as for `Cn1c(=O)c2ncn(CC(=O)NCCOc3ccccc3)c2n(C)c1=O`, -16.7% (inactive). On to `CN(C)S(=O)(=O)c1ccc(C(=O)Nc2ccc(CN3CCCC3)cc2)cc1`, for which the Potency was 0.0283 µM (active). Same read-out and setting: to `Cc1cccc(Cn2cc(SCC(=O)Nc3nccs3)c3ccccc32)c1` belongs 8.95 µM (active); to `Cc1ccc2c(CN3CCCCC3C)cc(=O)oc2c1C` (configuration not stated), 0.01 µM (active).
